Cycloheximide cs = affects cycloheximide protein synthesis inhibition readout, counter-screen; cell reporter, cycloheximide protein synthesis inhibition counterscreen; max response, %; 300,000 tested, 12% active; AID 2314; in the data active means max response mostly above about 13%, no sharp cut-off; inactive means mostly below about 14%; further: read at 38.3 µM for the half of the compounds with a filed dose; 0% is about no effect
Shiga inhibitor = blocks Shiga toxin action in Vero cells; Vero cells, Shiga toxin protein synthesis inhibition reporter; inhibition, % at 38.7 µM; 290,000 tested, 9.2% active; AID 2315; in the data active means inhibition mostly above about 28%, no sharp cut-off; inactive means mostly below about 43%; further: 0% is about no effect
MARV entry inh = inhibitors of Marburg virus binding or cell entry; Potency, µM (titrated, usually from 37.8 µM), without a hit: top-dose activity change, negative = inhibition, most hits filed as inhibitors; Marburg virus pseudotyped entry inhibition, cell reporter; 300,000 tested, 1.8% active; calls by dose curve; tested in HEK293 cells; further: potency means the concentration at half of the fitted maximal effect; on the % scale 0 is the no-effect control and ±100 the full control effect
LASV entry inh = Lassa virus entry inhibition; Lassa virus pseudotype entry inhibition, cell reporter; Potency, µM (titrated, usually from 37.9 µM), for the others: at the top dose activity change, negative = inhibition, hits mostly inhibitors; 300,000 tested, 1.2% active; AID 540256; calls by dose curve; tested in HEK293 cells; further: potency means the concentration at half of the fitted maximal effect; on the % scale 0 is the no-effect control and ±100 the full control effect; nearly all actives have a fitted effect of over 50% in size
The depositor's hits bear a star; ? = inconclusive; / = no result shown; [ ] = remark or other dose. A selection: hits, their analogues and other compounds. The true share with any hit is near 12%.

SMILES	Cycloheximide cs	Shiga inhibitor	MARV entry inh	LASV entry inh
O=C(OCC(=O)N1CCCC1)c1ccc(S(=O)(=O)N2CCOCC2)cc1	1	-5	2%[46.1 µM]	-1%[46.1 µM]
Cc1nc2ccc(NC(=O)COc3ccccc3[N+](=O)[O-])cc2s1	16	29	0%[46.1 µM]	16%
c1ccc(-c2ccc(-c3cn4c(n3)CCC4)cc2)cc1	36.6*	57.7*	7.08µM*	10µM*
CCOc1ccc(N2C(=O)CCC2=O)cc1	-1	-3	22%	3%
COc1ccccc1C(=O)N1CCN(C2CCN(Cc3ccccc3)CC2)CC1	43*	-5	11%[46.1 µM]	9%
COc1cc(SC)ccc1C(=O)N1CCN(Cc2ccccc2)CC1	-2	-14	-20%	?
CC(C)c1cnc2c(c1SCC(=O)Nc1ccc(OC(F)(F)F)cc1)c(=O)n(C)c(=O)n2C	/	/	/	-6%[46.1 µM]
O=C(Cc1cccs1)Nc1ccc(S(=O)(=O)Nc2ncccn2)cc1	-1	-14	7%	7%
CS(=O)(=O)c1cnc2c(-c3ccsc3)cnn2c1N	38*	66*	?	21%
Cc1ccc(-c2ccc(OCC(=O)N3CCOCC3)cc2)cc1	42*	62*	6%	13%
O=C(/C=C/c1ccc(S(=O)(=O)NCc2ccco2)cc1)NCc1ccccc1Cl	30.8*	20.4*	?	?
Cc1cc(C(=O)NN=C(CCC(=O)O)c2cccs2)c(C)o1	/	/	-1%	-17%
O=C(O)CCC(=O)NNC(=O)c1cccs1	18*	17	16%[46.1 µM]	16%
O=c1[nH]c(/C=C/c2ccccc2Cl)nc2ccccc12	40.1*	106.1*	/	/
Cc1ccc2nc(N3CCN(C)CC3)c(C=O)c(=O)n2c1	-2	-5	?	-35%
CN(C)CCNC(=O)c1cc2sc3ccccc3c2s1	39.7*	84.6*	?	?
c1cnc(-c2noc(CN3CCN(C4CCCC4)CC3)n2)cn1	4	8	14%[46.1 µM]	17%[46.1 µM]
CCCOc1ccc(C(=O)Nc2ccc3c(c2)OCO3)cc1	48.9*	121.8*	/	/
CCOC(=O)c1cc(C)n(CCc2ccccc2)c1C	22*	27	-2%[46.1 µM]	-3%
CCOc1cccc(NC(=O)Cc2cccs2)c1	13	41*	?	10%
N/C(=N\OC(=O)COc1ccc(Cl)cc1Cl)c1cccnc1	53.6*	78.0*	?	?
Cc1ccc(C(=O)OCC(=O)N2CCOCC2)c(C)c1	18*	39	8%[46.1 µM]	11%
Cc1occc1C(=O)N1CCC2(CCCN(Cc3ccc(F)c(F)c3)C2)C1 (stereo unspecified)	20	0	?	-36%
CC(C)CC(=O)Nc1ccc(C(=O)Cn2c(=O)oc3ccccc32)cc1	14	26	/	/
Cc1cc(C(=O)COC(=O)c2ccc[nH]c2=O)c(C)n1-c1ccccc1F	1	-19	/	/
SMILES	Cycloheximide cs	Shiga inhibitor	MARV entry inh	LASV entry inh
CC(=O)Nc1cccc(NC(=O)Cc2cccs2)c1	-1	-7	/	/
COc1cc(SC)ccc1C(=O)N1CCN(c2ccccc2)CC1	1	-9	-23%[46.1 µM]	13µM*
CC(C)NS(=O)(=O)c1ccc(NC(=O)Cc2cccs2)cc1	24*	40*	?	12%
CC(NC(=O)C(=O)NN=C1CCCC1)c1ccccc1 (stereo unspecified)	-3	-4	12%[46.1 µM]	/
Cc1cc(OCC(=O)N2CCOCC2)ccc1NC(=O)c1ccccc1C	21*	19	16%[46.1 µM]	-1%[46.1 µM]
O=C(Cc1cccs1)Nc1ccc(F)c(F)c1	-2	-4	7%	-1%
COc1cc2ccccc2cc1C(=O)OCC(=O)N1CCOCC1	8	21	7%	14%
Cc1cccc(C)c1NC(=O)CN1C(=O)c2ccccc2Sc2ncccc21	/	/	/	-11%[46.1 µM]
Cc1cc2c(c(=O)o1)[C@H]1O[C@](c3ccsc3)(Cc3ccccc31)O2	/	/	10%[14.2 µM]	/
COc1ccc(NC(=O)c2ccco2)c([N+](=O)[O-])c1	20.1*	34.7*	?	?
CN(C)S(=O)(=O)c1ccc2c(c1)nc(CCC(=O)NCCc1ccc(Cl)cc1)n2C	-2	9	1%[46.1 µM]	11%[46.1 µM]
O=C(O)CC/C(=N\Nc1ccccc1[N+](=O)[O-])c1cccs1	47*	58*	?	29%[46.1 µM]
O=C(CCC1CCCN(c2ncccn2)C1)NCc1ccc(F)c(F)c1 (stereo unspecified)	1	16	/	/
O=C(CCn1cccn1)Nc1ccc(-c2ccno2)cc1	33.1*	34.1*	/	/
Cc1ccc(-c2cc(N)n(Cc3ccc(Cl)cc3)n2)cc1	22	33	?	-15%
CCCn1c(C)cc(C(=O)COC(=O)c2ccc(Cl)c(S(=O)(=O)N3CCCC3)c2)c1C	31*	142*	-3%	-22%
CCN(CC)CCCNC(=O)CN1C(=O)CCn2nc(-c3cn(C)c4ccccc34)cc21	/	/	/	16%[46.1 µM]
COc1cccc2cc(C(=O)NCc3ccccc3)c(=N)oc12	4	6	-22%	-7%
CCCCCCC1CCC(c2nc(-c3ccncc3)no2)CC1 (stereo unspecified)	-4	-9	20%	23%
Cc1ccc(S(=O)(=O)N2CC3CCCC2C3)cc1 (stereo unspecified)	-1	1	2%[14.2 µM]	-1%
CCN(Cc1ccncc1)Cc1ccc(Br)cc1	3	-9	11%[46.1 µM]	-5%[46.1 µM]
COc1ccc(-c2cnn3c(N)c(S(=O)(=O)C(C)(C)C)cnc23)cc1	32*	40	0%	-25%
Cc1nc2ccc(NC(=O)Cc3cccs3)cc2s1	29*	60*	14%	-14%
COc1cc(SC)ccc1C(=O)N1CCC(Cc2ccccc2)CC1	5	-8	?	8.2µM*
Cc1ccc(C(=O)OCC(=O)N2CCOCC2)cc1	27*	50*	8%[46.1 µM]	9%
SMILES	Cycloheximide cs	Shiga inhibitor	MARV entry inh	LASV entry inh
N#Cc1ccc(C(=O)OCC(=O)N2CCOCC2)cc1	-4	-6	4%[46.1 µM]	8%
Cc1nc2ccc(NC(=O)COc3ccccc3C)cc2s1	34*	64*	15%[46.1 µM]	9%[46.1 µM]
CCOc1ccc2c(ccc(/C=C/c3cc(C)c4cccnc4c3O)[n+]2C)c1	/	/	15.8µM*	?
COc1cc(SC)ccc1C(=O)N1CCN(c2ccc(O)cc2)CC1	-2	-14	/	/
CC1CN(C(=O)CCNC(=O)c2ccc(Br)cc2)CC(C)O1 (stereo unspecified)	/	/	5%[46.1 µM]	0%
Cc1ccc(NC(=O)Cc2cccs2)cc1Cl	38*	50*	4%	-29%
CS(=O)(=O)c1cnc2c(S(=O)(=O)c3ccccc3)cnn2c1N	-6	15	20%[46.1 µM]	17%
O=[N+]([O-])c1ccc(Oc2ccc(/C=N/O)cc2)nc1	1	-17	10%[46.1 µM]	-14%[46.1 µM]
CC(C)[C@H](NC(=O)C1CCCC1)c1nc2ccccc2[nH]1	1	-5	?	?
COc1ccc(-c2cn3nc(SCC(=O)NC4CCCCC4)ccc3n2)cc1	49.9*	94.6*	?	?
N#C/C(C(=O)N1CCOCC1)=C1\Nc2ccccc2S1	35*	64*	13%	10%
O=C(O)c1cc(N/N=C/c2cccs2)ccc1Cl	49.2*	94.7*	/	/
c1cc(-c2noc(CC3CCCCC3)n2)ccn1	15	122*	6%[46.1 µM]	?
COc1ccc(-c2cnc3ncnn3c2N)cc1	-5	7	-2%[46.1 µM]	14%
Cc1ccc(NC(=O)CCN2CCC(C(N)=O)CC2)cc1	-3	/	2%[46.1 µM]	-5%[46.1 µM]
O=C(Cc1cccs1)Nc1ccc(F)cc1	10.0*	8	/	/
N#Cc1ccc(C(=O)Nc2ccc3ccccc3c2)cc1	25.9*	102.6*	?	3.98µM*
